Among the test systems are DU-145 prostate; K-562 leukemia; MALME-3M melanoma; MDA-MB-231 breast; RXF 393 renal; SF-268 CNS; SF-295 CNS; SF-539 CNS; UACC-257 melanoma; M14 melanoma.
Holding throughout (experiment): NCI-60 one-dose screen, 48 h (100 = growth as untreated, 0 = no growth, -100 = all killed)
Holding throughout (settings): 10 µM

Our source for the growth values is PubChem BioAssay (NCI).

About 83,000 compounds went through this panel and 20% of them were active in at least one assay; those are over-represented in the sample as a whole.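 A percent growth of 40 corresponds to 60% growth inhibition; 0 means no net growth; -100 means all cells died. Active threshold: below 10.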 Values without a mark were called inactive. Activity calls are given as the source filed them.

Take `CCn1nc(-c2ccc(C(=O)OC)cc2)nc2c(=O)n(C)c(=O)nc1-2`: the growth with DU-145 prostate was 77.6%; in the test with K-562 leukemia, 80.9%; in the test with MALME-3M melanoma, 29.1%; with MDA-MB-231 breast, 15.8%; with RXF 393 renal, 13.9%; in the test on SF-268 CNS it was 60.7%. Besides, the growth was 36.8% with SF-295 CNS, 2.03% (active) in the test on SF-539 CNS, 105% with UACC-257 melanoma and 78.3% with M14 melanoma.

Consider `CCOc1ccc2c(c1)CC[C@@H]1[C@@H]2CC[C@]2(C)[C@@H](O)[C@@H](O)C[C@@H]12`, for which the growth in the test with DU-145 prostate was 108%; in the test on K-562 leukemia it was 91.8%; with MALME-3M melanoma it was 91.4%; in the test with MDA-MB-231 breast it was 109%; with RXF 393 renal it was 95.9%; in the test on SF-268 CNS, 103%. In addition, the growth in the test with SF-295 CNS is 100%; in the test on SF-539 CNS, 103%; in the test with UACC-257 melanoma it was 95.4%; in the test with M14 melanoma, 108%.

Take `O=C/C=C/c1ccc([N+](=O)[O-])cc1Cl`: the growth is 99.9% with DU-145 prostate; 63.7% in the test on K-562 leukemia; 95.1% in the test on MALME-3M melanoma; 122% with MDA-MB-231 breast; 107% in the test with RXF 393 renal; 93.1% with SF-268 CNS. In addition, the growth is 107% with SF-295 CNS, 96.8% in the test on SF-539 CNS, 91.6% with UACC-257 melanoma and 90.8% in the test with M14 melanoma.

In the case of `O=NN(CCCl)C(=O)Nc1ccc(NC(=O)N(CCCl)N=O)cc1`, the growth was 111% in the test on DU-145 prostate; 92.6% with K-562 leukemia; 105% with MALME-3M melanoma; 109% in the test with MDA-MB-231 breast; 109% in the test with RXF 393 renal; 61.2% in the test on SF-268 CNS. Further, the growth in the test with SF-295 CNS is 74%; in the test on SF-539 CNS, 19.7%; with UACC-257 melanoma, 85.7%; in the test with M14 melanoma, 93.1%.

As to `COc1cc(Nc2ccnc(N3CCN(c4ccnc5cc(Cl)ccc45)CC3)n2)cc(OC)c1`, the growth was 34.1% with DU-145 prostate; 2.73% (active) in the test with K-562 leukemia; -4.19% (active) with MALME-3M melanoma; 18.5% with MDA-MB-231 breast; -18.3% (active) in the test with RXF 393 renal; 27.7% with SF-268 CNS. For the same molecule, the growth is -19.2% (active) in the test with SF-295 CNS, -22.1% (active) with SF-539 CNS, 1.09% (active) with UACC-257 melanoma and -3.5% (active) in the test on M14 melanoma.

On to `C=C[C@]1(C)C=C2C(=O)[C@@]3(O)OC(=O)[C@@]4(CCCC(C)(C)[C@H]34)[C@@]2(O)CC1`, for which the growth in the test on DU-145 prostate was -99.4% (active); with K-562 leukemia it was 1.73% (active); with MALME-3M melanoma, -69.6% (active); in the test on MDA-MB-231 breast, -71.9% (active); with RXF 393 renal, -97.4% (active); with SF-268 CNS it was -66.7% (active). In addition, the growth in the test with SF-295 CNS is -17.2% (active); in the test on SF-539 CNS, -97.6% (active); in the test with UACC-257 melanoma, -93% (active); with M14 melanoma it was -89% (active).

Consider `NC(=O)c1ccc(Br)o1`, for which the growth in the test with DU-145 prostate was 109%; in the test with K-562 leukemia, 105%; with MALME-3M melanoma, 109%; with MDA-MB-231 breast it was 101%; with RXF 393 renal, 112%; in the test on SF-268 CNS, 101%. Further, the growth is 97.4% in the test on SF-295 CNS, 96.5% in the test with SF-539 CNS, 114% with UACC-257 melanoma and 108% with M14 melanoma.

Consider `O=C1/C(=C/c2ccc(O)cc2)Oc2ccc(Cl)cc21`, for which the growth in the test with DU-145 prostate is 114%; with K-562 leukemia, 96%; in the test with MALME-3M melanoma, 82.4%; in the test on MDA-MB-231 breast, 60.1%; with RXF 393 renal, 65.6%; with SF-268 CNS, 93%. Besides, the growth in the test on SF-295 CNS is 89.9%; in the test on SF-539 CNS it was 66.7%; in the test on UACC-257 melanoma, 79%; in the test on M14 melanoma it was 93.9%.

For `CC(=O)Nc1ccc(Sc2ccc(NC(C)=O)cc2)cc1`, the growth is 102% in the test on DU-145 prostate; 96.2% with K-562 leukemia; 102% in the test with MALME-3M melanoma; 100% in the test with MDA-MB-231 breast; 109% in the test on RXF 393 renal; 102% in the test with SF-268 CNS. Also, the growth in the test with SF-295 CNS is 102%; in the test on SF-539 CNS it was 92%; with UACC-257 melanoma, 94.4%; in the test on M14 melanoma, 98.2%.

For `CCCCCCCC/C=C/CCCCCCCCC1=NCCN1CCO`, the growth in the test on DU-145 prostate was 84.7%; in the test with K-562 leukemia, -11.8% (active); in the test on MALME-3M melanoma, 85.8%; with MDA-MB-231 breast, 68.3%; with RXF 393 renal it was 56.8%; in the test on SF-268 CNS, 77.3%. For the same molecule, the growth with SF-295 CNS was 39.6%; in the test on SF-539 CNS it was 75.6%; in the test on UACC-257 melanoma it was 83.5%; in the test with M14 melanoma it was 74%.

For `COc1ccc(-c2cn[nH]c2-c2cc(OC)c(OC)c(OC)c2)cc1`, the growth is 4.46% (active) with DU-145 prostate; 6.36% (active) in the test on K-562 leukemia; 76.4% with MALME-3M melanoma; 8.75% (active) in the test with MDA-MB-231 breast; 14.8% in the test with RXF 393 renal; 19.7% in the test with SF-268 CNS. The growth was 6.26% (active) with SF-295 CNS, -32% (active) with SF-539 CNS, 49.2% with UACC-257 melanoma and 3.85% (active) in the test with M14 melanoma.

For `O=C(CSc1nnc(-c2ccc(Cl)cc2)o1)c1ccccc1`, the growth with DU-145 prostate is 101%; in the test on K-562 leukemia it was 102%; with MALME-3M melanoma, 112%; in the test on MDA-MB-231 breast it was 95.2%; in the test with RXF 393 renal it was 99.9%; with SF-268 CNS, 101%. For the same molecule, the growth in the test on SF-295 CNS is 100%; with SF-539 CNS, 91.4%; in the test with UACC-257 melanoma it was 98.9%; in the test on M14 melanoma, 108%.

Regarding `O=C(C=P(c1ccccc1)(c1ccccc1)c1ccccc1)c1ccc(Br)cc1`, the growth in the test with DU-145 prostate is 90.5%; in the test on K-562 leukemia it was 34.6%; in the test on MALME-3M melanoma, 85.5%; in the test with MDA-MB-231 breast, 77.5%; in the test with RXF 393 renal, 110%; with SF-268 CNS it was 93.5%. The growth in the test with SF-295 CNS is 91.7%; in the test on SF-539 CNS it was 113%; in the test on UACC-257 melanoma, 102%; in the test with M14 melanoma it was 94.1%.

For the molecule `COc1ccc(-c2cc(/C=C/C(=O)c3ccc(N)cc3)[nH]n2)cc1OC`, the growth in the test with DU-145 prostate is 22.8%; with K-562 leukemia, 24.4%; in the test with MALME-3M melanoma, 109%; in the test on MDA-MB-231 breast it was 38.8%; with RXF 393 renal, 21.2%; in the test on SF-268 CNS, 18.8%. Further, the growth with SF-295 CNS was 41%; with SF-539 CNS it was 7.79% (active); in the test with UACC-257 melanoma, 126%; in the test on M14 melanoma, 84.4%.

For `S=c1c2ncccc2c(-c2ccccn2)nn1Cc1ccccn1`, the growth was 111% in the test with DU-145 prostate; 95.6% with K-562 leukemia; 89.6% in the test with MALME-3M melanoma; 112% in the test with MDA-MB-231 breast; 114% in the test on RXF 393 renal; 108% in the test with SF-268 CNS. The growth is 96% with SF-295 CNS, 99.7% in the test on SF-539 CNS, 95.6% with UACC-257 melanoma and 89.9% with M14 melanoma.

Regarding `COC(=O)c1c(C)nc(Nc2nc3ccccc3s2)nc1-c1ccc(Cl)cc1Cl`, the growth in the test on DU-145 prostate is 113%; with K-562 leukemia, 91.2%; in the test on MALME-3M melanoma, 97.1%; in the test on MDA-MB-231 breast, 99.1%; with RXF 393 renal, 107%; in the test with SF-268 CNS, 101%. The growth in the test on SF-295 CNS was 93.3%; in the test with SF-539 CNS it was 103%; with UACC-257 melanoma it was 111%; with M14 melanoma, 101%.

With `CNC(=O)c1cc(Oc2ccc(NC(=O)Nc3ccc(Cl)c(OC(C)C)c3)c(F)c2)ccn1`, the growth with DU-145 prostate is 76.8%; in the test with K-562 leukemia it was 21.8%; in the test with MALME-3M melanoma it was 38.3%; in the test on MDA-MB-231 breast, 59.4%; in the test on RXF 393 renal, 87.6%; in the test on SF-268 CNS it was 58.3%. For the same molecule, the growth was 33.3% in the test on SF-295 CNS, 66.9% in the test with SF-539 CNS, 26.9% in the test with UACC-257 melanoma and 36.1% with M14 melanoma.

Regarding `NC(=O)C1CCCN(Cc2c[nH]c3ccccc23)C1` (stereo not given), the growth with DU-145 prostate was 106%; with K-562 leukemia it was 97.3%; in the test on MALME-3M melanoma it was 99.7%; in the test on MDA-MB-231 breast, 99.8%; in the test with RXF 393 renal, 95.2%; with SF-268 CNS, 96%. For the same molecule, the growth with SF-295 CNS is 92.7%; in the test with SF-539 CNS, 92.9%; with UACC-257 melanoma it was 96.5%; with M14 melanoma it was 99%.

Take `COc1cccc(C(=O)NNc2nc(N3CCN(C4CCCCC4)CC3)nc(N3CCN(C(c4ccccc4)c4ccccc4)CC3)n2)c1`: the growth with DU-145 prostate was 87.5%; with K-562 leukemia, 11.5%; with MALME-3M melanoma it was 9.41% (active); with MDA-MB-231 breast, 57.2%; in the test on RXF 393 renal it was 64.7%; in the test on SF-268 CNS, 51.1%. The growth in the test on SF-295 CNS was 77.3%; with SF-539 CNS, 61.7%; with UACC-257 melanoma, 23.1%; in the test with M14 melanoma, 42.5%.

As for `CNC(=O)c1cc(Oc2ccc(NC(=O)Nc3ccc(Cl)c(OC4CCCCC4)c3)c(F)c2)ccn1`, the growth with DU-145 prostate is 65.6%; in the test on K-562 leukemia it was 17.1%; in the test with MALME-3M melanoma, 69%; in the test with MDA-MB-231 breast it was 68.7%; in the test on RXF 393 renal, 79.4%; in the test on SF-268 CNS, 61%. Moreover, the growth is 20.5% in the test with SF-295 CNS, 59.9% in the test with SF-539 CNS, 23.3% with UACC-257 melanoma and 40% with M14 melanoma.
